According to PubChem BioAssay (NCI):
This is part of a sample that, as a whole, favours compounds with a hit. Of some 79,000 tested, about 15% had one in any assay. A number with no mark means an inactive call. Calls of active or inactive are those of the source. Rule as the data show it: active = growth inhibition above about 70%; inactive = the rest.

Columns and labels:
[1] = NCI Yeast Anticancer Drug Screen. Data for the rad50 strain (AID 155);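 also: 0% = growth of vehicle-only cultures of the same strain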; conditions: S. cerevisiae rad50 strain growth inhibition, hits give high values
Outline: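 Growth of the mutant yeast was measured after compound exposure and referenced to vehicle-treated cultures.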

[2] = NCI Yeast Anticancer Drug Screen. Data for the mec2-1 strain (AID 157); conditions: S. cerevisiae mec2-1 strain, hits give high values
Outline: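 Test agents were screened against the mec2-1 yeast strain, with defined DNA repair or cell cycle alteration. Growth was scored as inhibition against vehicle-only controls.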

[3] = NCI Yeast Anticancer Drug Screen. Data for the sgs1 mgt1 strain (AID 161);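 also: 0% = growth of cultures given vehicle only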; conditions: S. cerevisiae sgs1 mgt1 strain, hits give high values
Outline: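 Inhibition of yeast growth, normalised to vehicle-treated controls, is reported for a strain bearing genetic alterations in DNA damage repair.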

[4] = NCI Yeast Anticancer Drug Screen. Data for the cln2 rad14 strain (AID 165);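 also: 0% = growth equal to vehicle treated cultures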; conditions: S. cerevisiae cln2 rad14 strain, hits give high values
Outline: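 Growth of compound-exposed yeast (cln2 rad14 genotype) measured and expressed as inhibition relative to vehicle.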

[5] = NCI Yeast Anticancer Drug Screen. Data for the bub3 strain (AID 167); conditions: S. cerevisiae bub3 mutant strain, hits give high values
Outline: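 Whole-cell yeast assay. The mutant strain was incubated with compounds, and growth inhibition was determined by comparison with vehicle-treated cells.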

[6] = NCI Yeast Anticancer Drug Screen. Data for the mlh1 rad18 strain (AID 175); conditions: S. cerevisiae mlh1 rad18 strain growth inhibition, hits give high values
Outline: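 In this whole-cell yeast screen, a strain with altered DNA damage repair is challenged with compound, and its growth is measured against matched vehicle-treated controls.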

[7] = at 5.0 µM (retest, dose inferred, filed as 0.5)
[8] = at 50.0 µM (retest, dose inferred, filed as 5.0)

Row | SMILES | growth inhibition [1, 7] | growth inhibition [1, 8] | growth inhibition ([1]; at 50.0 µM) | growth inhibition [2, 7] | growth inhibition [2, 8] | growth inhibition ([2]; at 50.0 µM) | growth inhibition [3, 7] | growth inhibition [3, 8] | growth inhibition ([3]; at 50.0 µM) | growth inhibition [4, 7] | growth inhibition [4, 8] | growth inhibition ([4]; at 50.0 µM) | growth inhibition [5, 7] | growth inhibition [5, 8] | growth inhibition ([5]; at 50.0 µM) | growth inhibition [6, 7] | growth inhibition [6, 8] | growth inhibition ([6]; at 50.0 µM)
1 | C=C(C)[P+](C)(c1ccccc1)c1ccccc1 | -12% | 25% | 72.7% (active) | -12% | 6% | 0.95% | -8% | 22% | 28.9% | 1% | -2% | 4.4% | -18% | 6% | -9.3% | -4% | 4% | 29.3%
2 | Oc1c(Br)ccc2cccnc12 | 26% | 99% (active) | 87.2% (active) | 23% | 99% (active) | 91.2% (active) | 4% | 99% (active) | 83.8% (active) | 0% | 98% (active) | 88.6% (active) | 1% | 99% (active) | 88.5% (active) | 1% | 98% (active) | 82.3% (active)
3 | [Cu+2].[NH-]c1ccccc1O.[NH-]c1ccccc1[OH2+] | 7% | 69% | 50.6% | 20% | 80% (active) | 46.6% | 15% | 67% | 60.4% | 11% | 59% | 35.8% | 45% | 67% | 75.8% (active) | 28% | 82% (active) | 75.6% (active)
4 | O=C(O)/C=C/C(=O)c1ccc(O)cc1 | 25% | 97% (active) | 95.7% (active) | 9% | 94% (active) | 95.8% (active) | 28% | 93% (active) | 94.6% (active) | 7% | 91% (active) | 91.3% (active) | 5% | 95% (active) | 92% (active) | 32% | 98% (active) | 96% (active)
5 | CCCCCCCCNC(=O)C(Cl)Cl | 3% | 17% | -6.1% | -27% | 11% | 2.6% | 0% | 10% | 40% | 12% | -11% | -10.6% | 37% | 84% (active) | 70.4% (active) | 4% | 17% | -3.2%
6 | CC(=O)Oc1ccc(N2C(=O)C=CC2=O)cc1 | 86% (active) | 99% (active) | 98.8% (active) | 81% (active) | 100% (active) | 99.1% (active) | 67% | 99% (active) | 52% | 56% | 100% (active) | 54.2% | 87% (active) | 99% (active) | 99% (active) | 41% | 100% (active) | 52.5%
7 | O=C(c1ccccc1)c1ccc(OCC2CO2)cc1 (configuration not stated) | 10% | 77% (active) | 64.3% | -2% | 23% | 25% | 10% | 64% | 50.4% | -5% | 58% | 20.6% | -1% | 29% | 12.1% | 7% | 74% (active) | 71.9% (active)
8 | C/C=C/C=N/N(c1nnc(-c2ccccc2)c(-c2ccccc2)n1)S(=O)(=O)c1ccc(C)cc1 | 58% | 58% | 92.2% (active) | 29% | 29% | 91.3% (active) | 36% | 36% | 90.1% (active) | 38% | 38% | 90% (active) | 52% | 52% | 92.3% (active) | 34% | 34% | 91.5% (active)
9 | Nc1ccc2c(c1)[nH]c(=O)c1ccc(Cl)cc12 | -63% | 94% (active) | 98.2% (active) | -32% | 82% (active) | 90.5% (active) | -32% | 83% (active) | 93.1% (active) | -30% | 85% (active) | 92.5% (active) | -52% | 91% (active) | 78.9% (active) | -56% | 93% (active) | 97% (active)
